Measurements from PubChem BioAssay (Tox21).
“And” between values parts separate entries of the source, which are not always exact repeats. Equal entries are not always repeated. Inconclusive results are not listed. A structure can be active in one record and inactive in another. The source made the active and inactive calls. Unless noted, the call rests on the fitted dose curve.

Assays:
[1] = target: Nuclear receptor subfamily 1 group I member 3 (Homo sapiens) (UniProt Q14994); test: qHTS assay to identify small molecule antagonists of the constitutive androstane receptor (CAR) signaling pathway (AID 1224838; active means well fitted curve in the direction sought with a large enough effect in the repeat runs; an effect the other way counts as inactive or inconclusive; further: nearly all actives have a fitted effect of over 40% in size; further: potency means the concentration at half of the fitted maximal effect)
Chain of Nuclear receptor subfamily 1 group I member 3 (Homo sapiens) (Q14994 whole entry, looked up): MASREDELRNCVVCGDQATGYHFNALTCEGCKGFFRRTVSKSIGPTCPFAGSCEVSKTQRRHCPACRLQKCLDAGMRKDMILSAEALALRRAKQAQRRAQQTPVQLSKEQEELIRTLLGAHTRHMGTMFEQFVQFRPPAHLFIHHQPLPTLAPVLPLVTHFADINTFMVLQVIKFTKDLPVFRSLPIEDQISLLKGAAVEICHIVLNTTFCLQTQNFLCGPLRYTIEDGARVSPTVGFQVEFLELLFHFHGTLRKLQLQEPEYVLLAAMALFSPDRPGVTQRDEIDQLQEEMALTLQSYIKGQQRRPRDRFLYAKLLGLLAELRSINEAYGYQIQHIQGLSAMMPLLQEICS
Outline: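 HepG2 cells stably co-transfected with hCAR and a CYP2B6-2.2kb luciferase reporter were seeded 4 h before compound addition at 15 concentrations. Cells were stimulated with 50 nM CITCO (final) for 24 h at 37 C; luciferase luminescence was then read.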

[2] = target: Nuclear receptor subfamily 1 group I member 3 (Homo sapiens) (UniProt Q14994); test: qHTS assay to identify small molecule agonists of the constitutive androstane receptor (CAR) signaling pathway (AID 1224839; active means well fitted curve in the direction sought with a large enough effect in the repeat runs; an effect the other way counts as inactive or inconclusive; further: nearly all actives have a fitted effect of over 15% in size; further: potency means the concentration at half of the fitted maximal effect;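 on activation: HepG2 cells stably carrying human CAR and a CYP2B6 luciferase reporter; series mostly up to about 92 µM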)
Outline: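 In this screen, CAR-driven CYP2B6 promoter activity is measured by luminescence in HepG2-CYP2B6-hCAR cells after 24 h with test compounds and 0.75 uM PK11195 (final concentration).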

[3] = qHTS assay to identify small molecule antagonists of the estrogen related receptor signaling pathway with the pleiotropic PPARgamma coactivator (PGC) from Tox21 10K library - cell viability counter screen (AID 1224840; active means well fitted cell-killing curve with a large enough effect in the repeat runs, not every such curve was filed as active; further: nearly all actives have a fitted effect of over 40% in size; further: potency means the concentration at half of the fitted maximal effect)
Outline: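 PGC/ERR cells were seeded at 2,000 cells/well and left 6 hours at 37 C/5% CO2 before pin-tool addition of compounds in DMSO. After 17.5 hours at 37 C, CellTiter-Fluor was added and fluorescence read 30 minutes later.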

[4] = target: Thyrotropin receptor (Homo sapiens) (UniProt P16473); test: qHTS assay to identify small molecule agonists of the thyroid stimulating hormone receptor (TSHR) signaling pathway (AID 1224843); further: nearly all actives have a fitted effect of over 45% in size; further: potency means the concentration at half of the fitted maximal effect
Chain of Thyrotropin receptor (Homo sapiens) (P16473 whole entry, looked up): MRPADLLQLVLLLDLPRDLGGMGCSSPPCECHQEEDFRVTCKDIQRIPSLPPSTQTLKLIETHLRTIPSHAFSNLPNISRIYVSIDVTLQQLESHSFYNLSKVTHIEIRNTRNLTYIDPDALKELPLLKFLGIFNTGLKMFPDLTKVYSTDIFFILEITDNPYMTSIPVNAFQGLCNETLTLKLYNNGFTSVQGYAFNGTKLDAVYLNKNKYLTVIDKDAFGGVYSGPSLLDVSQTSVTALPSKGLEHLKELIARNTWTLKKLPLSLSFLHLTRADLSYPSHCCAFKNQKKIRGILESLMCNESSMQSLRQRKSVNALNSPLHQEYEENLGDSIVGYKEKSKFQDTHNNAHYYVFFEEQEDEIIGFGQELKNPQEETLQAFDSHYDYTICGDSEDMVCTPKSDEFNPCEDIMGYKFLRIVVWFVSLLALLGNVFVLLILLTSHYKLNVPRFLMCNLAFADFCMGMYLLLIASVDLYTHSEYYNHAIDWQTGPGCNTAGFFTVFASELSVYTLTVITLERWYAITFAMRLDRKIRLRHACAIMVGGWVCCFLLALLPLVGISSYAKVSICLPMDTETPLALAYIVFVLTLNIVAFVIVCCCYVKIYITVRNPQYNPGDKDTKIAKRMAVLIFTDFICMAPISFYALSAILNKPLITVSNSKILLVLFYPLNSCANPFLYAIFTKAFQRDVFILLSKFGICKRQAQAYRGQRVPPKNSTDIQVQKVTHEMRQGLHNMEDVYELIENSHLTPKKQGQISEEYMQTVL
Outline: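 HEK293 cells stably bearing the thyrotropin receptor were plated at 800 cells/well and challenged with compound (30 min, RT). Accumulated cAMP was quantified via cAMP-d2 competing for cryptate-tagged antibody.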

[5] = qHTS assay to identify small molecule agonists of the hypoxia (HIF-1) signaling pathway - cell viability counter screen (AID 1224844); further: nearly all actives have a fitted effect of over 50% in size; further: potency means the concentration at half of the fitted maximal effect
Outline: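 HRE-bla ME-180 cells in medium with 0.5% dialyzed FBS were preincubated 5 hrs at 37C, exposed to compounds for 17 hrs, then viability was read as CellTiter-Glo luminescence after 30 min at room temperature, in the reporter wells.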

[6] = qHTS assay to identify small molecule agonists of H2AX (AID 1224845; active means well fitted activation curve with a large enough effect in the signal ratio in the repeat runs, not every such curve was filed as active; the % refers to the signal ratio; further: potency means the concentration at half of the fitted maximal effect)
Outline: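 Phospho-H2AX Ser139 measured by HTRF (ex 320 nm; em 665 and 620 nm) after 24 hr antibody incubation. Compounds, 15 concentrations, 0.76% DMSO, were applied to CHO-K1 cells for 3hr at 37C before lysis.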

[7] = qHTS assay to identify small molecule antagonists of the estrogen related receptor signaling pathway with the pleiotropic PPARgamma coactivator (PGC) from Tox21 10K library (AID 1224841; call rule not given here; further: actives are mostly falling curves and most rising ones were filed inactive; nearly all actives have a fitted effect of over 50% in size; further: potency means the concentration at half of the fitted maximal effect)
Outline: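 PGC/ERR reporter cells were seeded at 2,000 cells/well and held 6 hours at 37 C/5% CO2 before pin-tool addition of compounds in DMSO. After 18 hours at 37 C, One-Glo was added and luminescence read after 30 minutes at room temperature.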

[8] = qHTS assay to identify small molecule agonists of the estrogen related receptor signaling pathway with the pleiotropic PPARgamma coactivator (PGC) from Tox21 10K library (AID 1224842; active means well fitted curve in the direction sought with a large enough effect in the repeat runs; an effect the other way counts as inactive or inconclusive; further: nearly all actives have a fitted effect of over 15% in size)
Outline: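 Luminescence from One-Glo (30 min, room temperature) measured after PGC/ERR cells had 18 h at 37 C with pinned compound (23 nL in DMSO). Cells had been seeded at 2,000 per well and pre-incubated 6 h.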

[9] = qHTS assay to identify small molecule agonists of the hypoxia (HIF-1) signaling pathway (AID 1224846; active means well fitted activation curve with a large enough effect in the signal ratio in the repeat runs, not every such curve was filed as active; the % refers to the signal ratio)
Outline: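 HRE-bla ME-180 cells (beta-lactamase reporter under hypoxia response element) were plated at 2,000 cells/well in medium with 0.5% dialyzed FBS, rested 5 hrs, then given compounds in DMSO for 17 hrs at 37C, 5% CO2. Reporter induction was read with CCF4-AM FRET substrate.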

[10] = qHTS assay to identify small molecule agonists of H2AX - cell viability counter screen (AID 1224847); further: top concentration of the series differs between compounds; nearly all actives have a fitted effect of over 30% in size
Outline: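 Read-out: CellTiter-Glo luminescence, 30 min RT. Cells: wild-type CHO-K1, 1000/well, 10% FBS, plated overnight at 37C. Treatment: 15 concentrations, 3 hr, 37C, 0.76% DMSO.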

Measured: Potency

CC(C)=C[C@@H]1[C@@H](C(=O)OCc2coc(Cc3ccccc3)c2)C1(C)C
inactive: [1] | [3] | [4] | [5] | [6]
17.2 µM (active) and inactive: [2]

COC(=O)c1ccccc1N
not listed: [10]
inactive: all other assays above

CN(N=O)c1ccccc1
not listed: [9]
inactive: all other assays above

O=C(NC(=O)c1c(F)cccc1F)Nc1cc(Cl)c(OC(F)(F)C(F)C(F)(F)F)cc1Cl (stereo unspecified)
not listed: [10]
inactive: all other assays above

COC(=O)c1ccccc1C(=O)OC
38.8 µM (active) and inactive: [7]
inactive: all other assays above

O=NN1CCCC1
16.7 µM (active) and inactive: [6]
11.5 µM (active) and inactive: [5]
28.6 µM (active) and inactive: [1]
not listed: [7] | [8]
inactive: all other assays above

BrCCBr
not listed: [9]
inactive: all other assays above

CN=C=S
not listed: [10]
inactive: all other assays above

COC(=O)NC(=S)Nc1ccccc1NC(=S)NC(=O)OC
inactive: [1] | [2] | [3] | [4] | [5] | [6]

c1ccc2c(c1)Oc1ccccc1O2
not listed: [7] | [8] | [10]
inactive: all other assays above

Cc1ccc(N)cc1N
active: [2] 53 µM
not listed: [4] | [6] | [10]
inactive: all other assays above

O=NN1CCCCCCC1
not listed: [7] | [8]
inactive: all other assays above

CN(C)CCO
not listed: [9] | [10]
inactive: all other assays above

Clc1cccc(Cl)c1Cl
not listed: [9] | [10]
inactive: all other assays above

ClCc1cccnc1
not listed: [7] | [8]
inactive: all other assays above

CCCN(CCC)c1c([N+](=O)[O-])cc(C(F)(F)F)cc1[N+](=O)[O-]
active: [4] 10.8 µM and 12.2 µM
not listed: [7] | [8]
inactive: all other assays above

Cn1cc(-c2ccccc2)c(=O)c(-c2cccc(C(F)(F)F)c2)c1
inactive: all assays above

O=[N+]([O-])c1ccc(Oc2ccc(Cl)cc2Cl)cc1
54.8 µM (active) and inactive: [2]
not listed: [10]
inactive: all other assays above

Clc1ccc(Cl)cc1
not listed: [7] | [8]
inactive: all other assays above

NCC(O)c1ccc(O)cc1 (stereo unspecified)
not listed: [7] | [8]
inactive: all other assays above

CCCCCCCCCCCC#N
not listed: [7] | [8]
inactive: all other assays above

Cc1ccc([N+](=O)[O-])cc1C
not listed: [7] | [8]
inactive: all other assays above

O=c1[nH]c(=O)[nH]c(=O)[nH]1
not listed: [9]
inactive: all other assays above

[N-]=[N+]=[N-]
not listed: [7] | [8]
inactive: all other assays above

Cc1ccc(N)cc1Cl
not listed: [7] | [8] | [10]
inactive: all other assays above

CC(C)(C)C(O)(CCc1ccc(Cl)cc1)Cn1cncn1 (stereo unspecified)
active: [7] 55.1 µM
not listed: [4] | [10]
inactive: all other assays above

Nc1ccccc1C(=O)O
not listed: [10]
inactive: all other assays above

O=C1CCCN1
not listed: [7] | [8]
inactive: all other assays above

O=c1n(Cl)c(=O)n(Cl)c(=O)n1Cl
not listed: [7] | [8]
inactive: all other assays above

CN1C(=O)CN=C(c2ccccc2)c2cc(Cl)ccc21
not listed: [8] | [9]
inactive: all other assays above

Cc1ccccc1O
not listed: [7] | [8]
inactive: all other assays above

O=c1[nH]c2ccccc2c(=O)o1
inactive: [1] | [2] | [3] | [4] | [5] | [6]

c1cc2c3c(cccc3c1)CC2
not listed: [7] | [8] | [10]
inactive: all other assays above

CON(C)C(=O)Nc1ccc(Cl)c(Cl)c1
active: [2] 61.4 µM and 54.5 µM
not listed: [9]
inactive: all other assays above

CCC[N+](=O)[O-]
5.56 µM (active) and inactive: [6]
8.48 µM (active) and inactive: [1]
inactive: [2] | [4]
37.9 µM (active) and inactive: [3]
4.81 µM (active) and inactive: [5]

CCOP(=S)(OCC)Oc1cnc2ccccc2n1
inactive and 30.6 µM (active): [2]
inactive: [1] | [3] | [4] | [5] | [6]

O=[N+]([O-])c1ccc([As](=O)(O)O)cc1
inactive: [1] | [2] | [4] | [5] | [6]

c1ccc2c(c1)oc1ccccc12
not listed: [7] | [8] | [9]
inactive: all other assays above

CC(C)(C)OOC(=O)c1ccccc1
not listed: [4] | [7] | [8]
inactive: all other assays above

CC(C)NC(=O)N1CC(=O)N(c2cc(Cl)cc(Cl)c2)C1=O
30.6 µM (active) and inactive: [7]
not listed: [3] | [9] | [10]
inactive: all other assays above

CN(C)N=O
not listed: [4] | [7] | [8]
inactive: all other assays above

Oc1ccccc1Cl
not listed: [7] | [8] | [9]
inactive: all other assays above

CC(C)(C)OOC(C)(C)C
not listed: [3] | [10]
inactive: all other assays above

CCC(C)(CC)c1cc(NC(=O)c2c(OC)cccc2OC)on1
30.7 µM (active) and inactive: [7]
not listed: [3] | [4] | [10]
inactive: all other assays above

C1CC2OC2CC1C1CO1 (stereo unspecified)
not listed: [7] | [8] | [9]
inactive: all other assays above

COP(N)(=O)SC (stereo unspecified)
inactive: [1] | [2] | [3] | [5] | [6] | [9]

CC(C)C1(C)N=C(c2nc3ccccc3cc2C(=O)O)NC1=O (stereo unspecified)
not listed: [3]
inactive: all other assays above

CCCCOC(=O)c1ccccc1C(=O)OCCCC
not listed: [3] | [4]
inactive: all other assays above

Nc1ccc(Oc2ccc(N)cc2)cc1
not listed: [3] | [9] | [10]
inactive: all other assays above

CCC12COCN1COC2
inactive: [1] | [2] | [4] | [5] | [6] | [9]

C1CN2CCN1CC2
not listed: [7] | [8] | [9]
inactive: all other assays above

C=CCO
not listed: [7] | [8]
inactive: all other assays above

CC(=O)C=C(C)C
not listed: [3]
inactive: all other assays above

ClCCBr
not listed: [3]
inactive: all other assays above

COCCl
not listed: [3] | [9]
inactive: all other assays above
